Experimental findings from PubChem BioAssay (NCI) are described below.

About 79,000 compounds went through this panel and 15% of them were active in at least one assay; those are over-represented in the sample as a whole. Active and inactive are the calls of the source. Cut-off read from the data, not from the text of the source: active = growth inhibition above about 70%; inactive = the rest.

One experiment in a line: NCI Yeast Anticancer Drug Screen. Data for the sgs1 mgt1 strain (AID 161).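 Note: 0% = growth of cultures given vehicle only.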 The conditions noted are these: S. cerevisiae sgs1 mgt1 strain, at 50.0 µM, hits give high values. The procedure, abridged:
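Inhibition of yeast growth, normalised to vehicle-treated controls, is reported for a strain bearing genetic alterations in DNA damage repair.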
Regarding `O=C(O)c1cc2ccccc2o1`, the growth inhibition was 16.9% (inactive).
As to `O=C(O)CNC(=O)C(Cc1ccccc1)NC(=O)CNC(=O)C(CSC(c1ccccc1)c1ccccc1)NC(=O)C(CSC(c1ccccc1)(c1ccccc1)c1ccccc1)N1C(=O)c2ccccc2C1=O` (stereo not given), the growth inhibition is -3.7% (inactive).
For the compound `CC(=O)N1CCC23C(=O)CC4C(=CCOC5CC(=O)N(c6ccccc62)C3C54)C1` (stereo not given), the growth inhibition is -4.5% (inactive).
For the compound `CCCCCCCN1C(=O)C(O)(c2ccc(C3(O)C(=O)N(CCCCCCC)c4ccccc43)s2)c2ccccc21` (stereo not given), the growth inhibition was 4.9% (inactive).
`CC(=O)C1C(=O)C(=O)N(c2ccc([N+](=O)[O-])cc2)C1=O` (stereo not given): the growth inhibition is -10.7% (inactive).
As to `Cc1cc([N+](=O)[O-])c2ncccc2c1`, the growth inhibition was -2.7% (inactive).
Same read-out and setting: with `CC(=O)c1cccc(NC(=O)OCC2CC3C=CC2C3)c1` (stereo not given) the figure was 45.9% (inactive); with `Nc1cc(Cl)c2c(c1)C(=O)c1ccccc1-2`, -3.95% (inactive); with `CN(CCSSCCN(C)/N=C/c1ccccc1)/N=C/c1ccccc1`, -26.7% (inactive).
On the same count and under the same terms, with `Cc1cc(C)n(-c2ccnc(-n3nc(C)cc3C)n2)n1` the figure was 33.9% (inactive); with `CCO/C=C1/N=C(c2ccccc2Cl)OC1=O`, -1.05% (inactive).
For the compound `COc1ccc(C2NC(C(=O)O)Cc3c2[nH]c2ccccc32)cc1OC` (stereo not given), the growth inhibition was -14.8% (inactive).
On the same count and under the same terms, with `O=C(Cc1nc2ccccc2[nH]c1=O)c1cccnc1` the figure was 13.2% (inactive); with `CC(=O)NC1C(OC2C(CO)OC(OCC3OC(n4ccc(N)nc4=O)C(O)C3O)C(NC(C)=O)C2O)OC(CO)C(O)C1O` (stereo not given), 2.1% (inactive); with `C#C[C@@H](CCCC)OC(=O)N[C@H](C)c1ccccc1`, 64.5% (inactive).
The same measure, in the same setting: with `O=C(Nc1cc(C(F)(F)F)ccc1Cl)C(=O)C(C(=O)c1ccc2ccccc2c1)C1OC(=O)c2ccccc21` (stereo not given) the figure was 19.6% (inactive).
The same measure, in the same setting: with `Cc1n[n+](CC(=O)c2ccccc2)c2sc(N)nn12` the figure was -58.6% (inactive); with `CC12CCC(C/C1=N\N=C(N)N)C2(C)C` (stereo not given), -2.2% (inactive); with `CC(=O)Nc1cc(Cl)ccc1C`, 26.3% (inactive).
Turning to `C1=Nc2ccccc2/C1=C/c1ccc2c(c1)OCO2`, the growth inhibition was -6.9% (inactive).
As to `CC(C)=C=CC(C)(C)NS(=O)(=O)NC(C)(C)C=C=C(C)C`, the growth inhibition was 2.4% (inactive).
Still for that read-out and setting: with `ClCCOCc1ccc(Cl)c(Cl)c1` the figure was 6.15% (inactive).
As for `COC(=O)C1(C(C(=O)c2ccccc2)c2ccccc2)NC(=S)NC(=O)C1C#N` (stereo not given), the growth inhibition was -19.9% (inactive).
For the compound `O=C1CCCC2=C1C(c1ccc(Cl)c(Cl)c1)C1=C(CCCC1=O)O2`, the growth inhibition is -7.25% (inactive).
On the same count and under the same terms, the figure for `CCOC(=O)CCOc1ccccc1` is 8.45% (inactive); for `CCOP(=O)(OCCN(C)C)C(c1ccccc1)c1ccccc1` (stereo not given) it is -10.8% (inactive).
Regarding `Nc1nc(N)c2cc(CNc3ccc(C(=O)NC(C(=O)O)C(=O)O)cc3)ccc2n1`, the growth inhibition is -3.15% (inactive).
Turning to `CCC1(CC)C(=O)OC(=O)C1(CC)CC`, the growth inhibition is 2.8% (inactive).
The same measure, in the same setting: the figure for `O=[N+]([O-])c1ccc(N=NN2CCOCC2)cc1` is -1.4% (inactive); for `CCc1ccc2c(c1)/C(=N\NC(N)=O)CCC2` it is -12.8% (inactive).
Same read-out and setting: with `C/C(=N\NC(=O)CCCCC(=O)N/N=C(\C)c1ccc(C)cc1)c1ccc(C)cc1` the figure was 10.4% (inactive); with `Fc1ccc(-c2ncc(-c3ccccc3)o2)cc1`, 5.45% (inactive); with `O=CNC1(CO)CCCCC1`, -7.05% (inactive).
As for `CN(C)c1ncnc2c1ncn2CC(O)CN` (stereo not given), the growth inhibition was -15.8% (inactive).
On the same count and under the same terms, with `COc1cc(C2CC(C)(N3CCCC3)Oc3cc4c(cc32)OCO4)cc(OC)c1OC` (stereo not given) the figure was 9.5% (inactive).
Still for that read-out and setting: the figure for `Cc1cc2ccccc2n1CC(=O)N1CCCC1` is -23.6% (inactive); for `Cc1ccccc1CN` it is -10.8% (inactive).
Same read-out and setting: the figure for `CCn1c2c(c3ccccc31)[C@@H](c1ccc(Cl)cc1)CC1C(=O)N(c3ccccc3)C(=O)C21` (stereo not given in full) is 14.8% (inactive); for `COC(=O)c1noc2c1CSC1=C2CS(=O)(=O)c2ccccc21` it is 30.4% (inactive).
As to `COC1OC(C(C)Br)C2OC(C)(C)OC12` (stereo not given), the growth inhibition was 3.5% (inactive).

Another experiment can be described thus: NCI Yeast Anticancer Drug Screen. Data for the cln2 rad14 strain (AID 165).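 Note: 0% = growth equal to vehicle treated cultures.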 The conditions noted are these: S. cerevisiae cln2 rad14 strain, at 50.0 µM, hits give high values. The procedure, abridged:
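Each compound was tested on cln2 rad14 yeast. Inhibition of growth was calculated against vehicle-exposed controls.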
As for `O=C(O)c1cc2ccccc2o1`, the growth inhibition is 20.6% (inactive).
Same read-out and setting: with `O=C(O)CNC(=O)C(Cc1ccccc1)NC(=O)CNC(=O)C(CSC(c1ccccc1)c1ccccc1)NC(=O)C(CSC(c1ccccc1)(c1ccccc1)c1ccccc1)N1C(=O)c2ccccc2C1=O` (stereo not given) the figure was -17.9% (inactive).
The same measure, in the same setting: the figure for `CC(=O)N1CCC23C(=O)CC4C(=CCOC5CC(=O)N(c6ccccc62)C3C54)C1` (stereo not given) is 8.9% (inactive); for `CCCCCCCN1C(=O)C(O)(c2ccc(C3(O)C(=O)N(CCCCCCC)c4ccccc43)s2)c2ccccc21` (stereo not given) it is 10.2% (inactive).
With `CC(=O)C1C(=O)C(=O)N(c2ccc([N+](=O)[O-])cc2)C1=O` (stereo not given), the growth inhibition is 20.9% (inactive).
On to `Cc1cc([N+](=O)[O-])c2ncccc2c1`, for which the growth inhibition is -33% (inactive).
Regarding `CC(=O)c1cccc(NC(=O)OCC2CC3C=CC2C3)c1` (stereo not given), the growth inhibition was 4% (inactive).
Same read-out and setting: with `Nc1cc(Cl)c2c(c1)C(=O)c1ccccc1-2` the figure was -5.3% (inactive); with `CN(CCSSCCN(C)/N=C/c1ccccc1)/N=C/c1ccccc1`, -27.6% (inactive).
Still for that read-out and setting: the figure for `Cc1cc(C)n(-c2ccnc(-n3nc(C)cc3C)n2)n1` is 7.7% (inactive).
Turning to `CCO/C=C1/N=C(c2ccccc2Cl)OC1=O`, the growth inhibition was -30.1% (inactive).
On the same count and under the same terms, the figure for `COc1ccc(C2NC(C(=O)O)Cc3c2[nH]c2ccccc32)cc1OC` (stereo not given) is -12.9% (inactive); for `O=C(Cc1nc2ccccc2[nH]c1=O)c1cccnc1` it is 1.55% (inactive).
Same read-out and setting: with `CC(=O)NC1C(OC2C(CO)OC(OCC3OC(n4ccc(N)nc4=O)C(O)C3O)C(NC(C)=O)C2O)OC(CO)C(O)C1O` (stereo not given) the figure was -16.2% (inactive); with `C#C[C@@H](CCCC)OC(=O)N[C@H](C)c1ccccc1`, -11.6% (inactive).
As for `O=C(Nc1cc(C(F)(F)F)ccc1Cl)C(=O)C(C(=O)c1ccc2ccccc2c1)C1OC(=O)c2ccccc21` (stereo not given), the growth inhibition was 20.3% (inactive).
The same measure, in the same setting: with `Cc1n[n+](CC(=O)c2ccccc2)c2sc(N)nn12` the figure was -50% (inactive); with `CC12CCC(C/C1=N\N=C(N)N)C2(C)C` (stereo not given), -36.9% (inactive).
Same read-out and setting: with `CC(=O)Nc1cc(Cl)ccc1C` the figure was 16.1% (inactive); with `C1=Nc2ccccc2/C1=C/c1ccc2c(c1)OCO2`, -55.6% (inactive); with `CC(C)=C=CC(C)(C)NS(=O)(=O)NC(C)(C)C=C=C(C)C`, 3.35% (inactive).
Same read-out and setting: the figure for `ClCCOCc1ccc(Cl)c(Cl)c1` is -13.5% (inactive); for `COC(=O)C1(C(C(=O)c2ccccc2)c2ccccc2)NC(=S)NC(=O)C1C#N` (stereo not given) it is 6.25% (inactive); for `O=C1CCCC2=C1C(c1ccc(Cl)c(Cl)c1)C1=C(CCCC1=O)O2` it is -18.5% (inactive).
For the compound `CCOC(=O)CCOc1ccccc1`, the growth inhibition is 3.8% (inactive).
Take `CCOP(=O)(OCCN(C)C)C(c1ccccc1)c1ccccc1` (stereo not given): the growth inhibition was -6.25% (inactive).
Regarding `Nc1nc(N)c2cc(CNc3ccc(C(=O)NC(C(=O)O)C(=O)O)cc3)ccc2n1`, the growth inhibition was -16.6% (inactive).
The same measure, in the same setting: the figure for `CCC1(CC)C(=O)OC(=O)C1(CC)CC` is -8.2% (inactive).
The same measure, in the same setting: the figure for `O=[N+]([O-])c1ccc(N=NN2CCOCC2)cc1` is -1% (inactive); for `CCc1ccc2c(c1)/C(=N\NC(N)=O)CCC2` it is -7.6% (inactive).
On the same count and under the same terms, with `C/C(=N\NC(=O)CCCCC(=O)N/N=C(\C)c1ccc(C)cc1)c1ccc(C)cc1` the figure was -45.7% (inactive); with `Fc1ccc(-c2ncc(-c3ccccc3)o2)cc1`, 0.05% (inactive); with `O=CNC1(CO)CCCCC1`, -38.8% (inactive).
`CN(C)c1ncnc2c1ncn2CC(O)CN` (stereo not given): the growth inhibition was 4.4% (inactive).
As to `COc1cc(C2CC(C)(N3CCCC3)Oc3cc4c(cc32)OCO4)cc(OC)c1OC` (stereo not given), the growth inhibition was -47.4% (inactive).
For the compound `Cc1cc2ccccc2n1CC(=O)N1CCCC1`, the growth inhibition was 0.8% (inactive).
Take `Cc1ccccc1CN`: the growth inhibition was 1.05% (inactive).
Same read-out and setting: with `CCn1c2c(c3ccccc31)[C@@H](c1ccc(Cl)cc1)CC1C(=O)N(c3ccccc3)C(=O)C21` (stereo not given in full) the figure was -8.05% (inactive); with `COC(=O)c1noc2c1CSC1=C2CS(=O)(=O)c2ccccc21`, 14.8% (inactive).
Take `COC1OC(C(C)Br)C2OC(C)(C)OC12` (stereo not given): the growth inhibition was -6.2% (inactive).
